Potency data for 27 molecules are collected here from PubChem BioAssay (Tox21).

Records with an inconclusive call do not appear. Unmarked numbers belong to inactive results. Active and inactive are the calls of the source. Unless noted, the call rests on the fitted dose curve.

Assay [1] can be described thus: qHTS assay to identify small molecule agonists of the vitamin D receptor (VDR) signaling pathway - cell viability counter screen (AID 743224; active means well fitted curve in the direction sought with a large enough effect in the repeat runs; an effect the other way counts as inactive or inconclusive; further: nearly all actives have a fitted effect of over 50% in size; further: potency means the concentration at half of the fitted maximal effect). An outline of the steps:
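Cytotoxicity counter screen: VDR-bla cells, 16 h compound exposure at 37C, 5% CO2; CellTiter-Glo luminescence, 30 min RT, same wells as bla read.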

A short description of assay [2]: qHTS assay to identify small molecule agonists of the NFkB signaling pathway - cell viability counter screen (AID 1159515). Further: nearly all actives have a fitted effect of over 55% in size. Further: potency means the concentration at half of the fitted maximal effect. In outline:
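ME-180 NFkB-bla cells, 2,000/well; overnight attach; compound 5 hr, 37 C/5% CO2; LiveBLAzer substrate 1.5 hr RT; then CellTiter-Glo in same wells, 30 min RT, luminescence read.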

Assay [3] can be described thus: qHTS assay to identify small molecule agonists of the endoplasmic reticulum stress response signaling pathway (AID 1159516; active means well fitted activation curve with a large enough effect in the signal ratio in the repeat runs, not every such curve was filed as active; the % refers to the signal ratio; further: potency means the concentration at half of the fitted maximal effect). An outline of the steps:
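HeLa ESRE-bla reporter line; cpd 5 h, 37 C/5% CO2; LiveBLAzer B/G FRET substrate 2 h RT; ex 405, em 460/530 nm.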
In general terms: In qHTS, concentration-response curves come from the screen itself.

Assay [4] addresses Nuclear receptor ROR-gamma (Homo sapiens) (UniProt P51449). The assay is described as follows: qHTS assay to identify small molecule antagonists of the retinoid-related orphan receptor gamma (ROR-gamma) signaling pathway (AID 1159521; active means well fitted curve in the direction sought with a large enough effect in the repeat runs; an effect the other way counts as inactive or inconclusive;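 further: CHO cells with doxycycline inducible ROR-gamma driving an RORE luciferase reporter; top concentration of the series differs between compounds; nearly all actives have a fitted effect of over 50% in size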). In outline: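 Tet-on ROR-gamma CHO cells with ROR response element-luciferase reporter; compounds added 2 hr before 1 uM doxycycline induction, then 16 hr at 37 C. Antagonism scored as decreased ONE-Glo luminescence.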

Assay [5] can be described thus: qHTS assay to identify small molecule agonists of the AP-1 signaling pathway - cell viability counter screen (AID 1159525). Further: nearly all actives have a fitted effect of over 55% in size. Further: potency means the concentration at half of the fitted maximal effect. In outline: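 Same-well cytotoxicity counter screen of the Tox21 10K library in ME-180 cells. The readout is ATP-dependent luminescence after 5 h compound treatment. Data are normalised to DMSO and tetra n-octyl ammonium bromide controls.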
Assay [6] can be described thus: qHTS assay to identify small molecule agonists of the AP-1 signaling pathway (AID 1159526).
For assay [7], the target named is Retinoic acid receptor RXR-alpha (Homo sapiens) (UniProt P19793). The assay is described as follows: qHTS assay to identify small molecule agonists of the RXR signaling pathway (AID 1159527). Further: nearly all actives have a fitted effect of over 35% in size. Further: potency means the concentration at half of the fitted maximal effect. In outline:
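GeneBLAzer RXR-alpha-UAS-bla HEK 293T cells in 2% charcoal-stripped FBS medium were exposed to compounds for 16 hr at 37 C in agonist mode. Beta-lactamase reporter read as 460/530 nm FRET ratio after 2 hr substrate loading.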

Assay [8] is described as follows: qHTS assay to identify small molecule antagonists of the vitamin D receptor (VDR) signaling pathway - cell viability counter screen (AID 743225; active means well fitted curve in the direction sought with a large enough effect in the repeat runs; an effect the other way counts as inactive or inconclusive; further: nearly all actives have a fitted effect of over 50% in size). An outline of the steps:
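VDR-UAS-bla HEK 293T cells were plated and incubated 4 h at 37C, then dosed with compound plus 3 nM (final) 1-alpha,25-dihydroxyvitamin D3 for 16 h. After the 2 h beta-lactamase read, viability in the same wells was read as CellTiter-Glo luminescence after 30 min at room temperature.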

A short description of assay [9]: qHTS assay to identify small molecule antagonists of the retinoid-related orphan receptor gamma (ROR-gamma) signaling pathway - cell viability counter screen (AID 1159520; active means well fitted curve in the direction sought with a large enough effect in the repeat runs; an effect the other way counts as inactive or inconclusive; further: nearly all actives have a fitted effect of over 50% in size). In outline:
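Tet-on ROR gamma CHO cells were given compounds for 2 hr, then doxycycline hyclate at 1 uM final, and incubated 16 hr at 37 C. Viability was measured as ATP content by CellTiter-Glo luminescence.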

Assay [10] is described as follows: qHTS assay to identify small molecule agonists of the endoplasmic reticulum stress response signaling pathway - cell viability counter screen (AID 1159517). An outline of the steps: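 Steps: seed 1,500 ESRE-bla HeLa cells per well; incubate overnight at 37 C, 5% CO2; add compounds in DMSO for 5 hr; run FRET substrate 2 hr RT; add CellTiter-Glo, wait 30 min, read luminescence.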

Retinoic acid receptor RXR-alpha (Homo sapiens), sequence (P19793 whole entry, looked up): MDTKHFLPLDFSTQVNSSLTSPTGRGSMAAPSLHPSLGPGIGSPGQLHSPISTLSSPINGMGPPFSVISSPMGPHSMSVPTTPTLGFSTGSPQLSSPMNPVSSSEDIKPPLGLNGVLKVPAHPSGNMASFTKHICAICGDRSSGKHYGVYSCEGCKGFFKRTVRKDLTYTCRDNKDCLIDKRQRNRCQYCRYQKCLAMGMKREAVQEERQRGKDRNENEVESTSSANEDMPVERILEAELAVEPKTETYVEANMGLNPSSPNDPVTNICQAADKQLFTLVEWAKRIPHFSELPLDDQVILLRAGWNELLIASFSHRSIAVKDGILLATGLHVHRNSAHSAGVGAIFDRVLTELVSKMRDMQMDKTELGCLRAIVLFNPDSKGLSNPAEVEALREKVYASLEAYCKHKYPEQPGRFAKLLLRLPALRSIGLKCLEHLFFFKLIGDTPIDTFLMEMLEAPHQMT

Regarding `COC(=O)C1=C(C)NC(COC(N)=O)=C(C(=O)OC(C)C)C1c1cccc(Cl)c1Cl` (configuration not stated), the Potency entry in assay [1], in assay [2], in assay [4], in assay [5], in assay [6] and in assay [7] was “inactive” each time. Moreover, the Potency in assay [3] is 21.3 µM (active).
Turning to `OCCN1CCN(CCCN2c3ccccc3C=Cc3ccccc32)CC1`, the Potency entry in assay [1], in assay [8], in assay [2], in assay [3], in [9] and in [5] was “inactive” throughout. Also, the Potency entry in assay [6] and in assay [7] was “inactive” in each case.
`CN(C)CCCN1c2ccccc2Sc2ccccc21`: the Potency result in [2], in assay [3], in [9] and in assay [5] was “inactive” each time.
Turning to `CC[N+]1(CC)CCC(=C(c2ccccc2)c2ccccc2)C1C` (configuration not stated), the Potency entry in assay [2], in assay [3], in assay [9], in assay [6] and in assay [7] was “inactive” each time.
For `CC(C)C[C@H]1C(=O)N2CCC[C@H]2[C@]2(O)O[C@](NC(=O)[C@@H]3C=C4c5cccc6[nH]c(Br)c(c56)C[C@H]4N(C)C3)(C(C)C)C(=O)N12`, the Potency result in assay [1], in assay [8], in assay [2], in assay [3], in [9] and in [5] was “inactive” in each case. The Potency result in assay [6] is “inactive”.
As for `CCCCNc1ccc(C(=O)OCCOCCOCCOCCOCCOCCOCCOCCOCCOC)cc1`, the Potency result in [1], in [8], in [2], in [3], in [5] and in assay [6] was “inactive” in each case. The Potency result in assay [7] is “inactive”.
In the case of `c1ccc(C(O[C@H]2CCCN(CCc3ccc4c(c3)OCO4)C2)c2ccccc2)cc1`, the Potency entry in assay [1], in [8], in assay [2], in assay [3], in assay [9] and in assay [5] was “inactive” throughout.
In the case of `O=C1c2ccccc2S(=O)(=O)N1CCCCN1CCN(c2ncccn2)CC1`, the Potency result in assay [1], in assay [2], in assay [3], in assay [10] and in assay [6] was “inactive” throughout.
As for `CN(Cc1ccc(C(C)(C)C)cc1)Cc1cccc2ccccc12`, in assay [2], the Potency was 21.3 µM (active). Moreover, the Potency result in assay [10], in assay [9] and in [4] was “inactive” in each case.
Regarding `CCO[C@H](Cc1ccc(OCCc2ccc(OS(C)(=O)=O)cc2)cc1)C(=O)O`, the Potency result in [1], in assay [8], in [2], in assay [3], in assay [9] and in [5] was “inactive” each time. In addition, the Potency entry in assay [6] was “inactive”.
On to `ClCCOCCOCCCl`, for which the Potency entry in assay [1], in assay [8], in assay [2], in [3], in assay [9] and in assay [6] was “inactive” throughout. Also, the Potency result in assay [7] is “inactive”.
For the molecule `S=C([S-])NCCNC(=S)[S-].[Mn+2]`, the Potency result in assay [1], in assay [2], in assay [3], in assay [9], in [5] and in [6] was “inactive” each time.
Consider `O=C(OCCCCCCOC(=O)c1ccccc1)c1ccccc1`, for which the Potency in assay [1] was 43.6 µM (active). Further, the Potency entry in [8], in assay [2], in assay [3], in assay [9], in assay [4] and in assay [5] was “inactive” in each case.
Regarding `CCC(C)O` (configuration not stated), the Potency result in [1], in assay [8], in assay [2], in assay [3], in assay [10] and in assay [6] was “inactive” each time. Besides, the Potency result in [7] is “inactive”.
With `C=CCOc1ccccc1OCC(O)CNC(C)C` (configuration not stated), the Potency entry in assay [1], in assay [8], in assay [2], in assay [3], in [10] and in assay [5] was “inactive” each time. In addition, in assay [7], the Potency result is “inactive”.
Regarding `Nc1cc(C(=O)O)c(O)c(S(=O)(=O)O)c1`, the Potency entry in [1], in assay [8], in assay [2], in assay [3], in [9] and in [5] was “inactive” throughout. Besides, the Potency entry in assay [6] and in assay [7] was “inactive” each time.
On to `OC[C@H]1O[C@@H](OCCc2ccc(O)cc2)[C@H](O)[C@@H](O)[C@@H]1O`, for which the Potency result in assay [1], in assay [2], in [3], in assay [5], in assay [6] and in assay [7] was “inactive” throughout.
As for `C/C=C(/C(=C/C)c1ccc(OC(C)=O)cc1)c1ccc(OC(C)=O)cc1`, the Potency entry in assay [8], in assay [2], in assay [3], in assay [9] and in assay [4] was “inactive” in each case.
On to `CC(C)OC(=O)C(C)N(C(=O)c1ccccc1)c1ccc(F)c(Cl)c1` (configuration not stated), for which the Potency entry in [1], in [2], in assay [3], in assay [9], in assay [5] and in assay [6] was “inactive” in each case.
For `CCCCCCCCCCCCCCCCCCOS(=O)(=O)O`, the Potency in assay [1] was 54.9 µM (active); in [2], 43.6 µM (active); in [5] it was 38.9 µM (active). Besides, the Potency result in [3] and in assay [9] was “inactive” each time.
Take `CCCCC(CC)CN1C(=O)C2C3C=CC(C3)C2C1=O` (configuration not stated): the Potency entry in [2], in assay [10], in assay [9] and in assay [4] was “inactive” throughout.
For `CC(C)(O)c1ccc(CNC(=O)c2cccnc2Oc2ccc(F)cc2)cc1`, the Potency result in assay [1], in assay [8], in assay [2], in assay [3], in assay [9] and in assay [5] was “inactive” each time. Besides, in assay [6], the Potency result is “inactive”.
Consider `O=C1OC(=O)C2C3C=CC(C3)C12` (configuration not stated), for which the Potency entry in [1], in assay [2], in [3], in assay [9], in assay [4] and in assay [6] was “inactive” in each case. For the same molecule, the Potency result in assay [7] was “inactive”.
With `CCC(C)(C)CC`, the Potency entry in assay [8], in [2], in assay [3], in assay [9], in assay [4] and in [7] was “inactive” in each case.
Regarding `CCC(C)c1cc(C(C)(C)C)c(O)c(C(C)(C)C)c1` (configuration not stated), the Potency entry in assay [1], in assay [8], in [2], in [3], in [9] and in [5] was “inactive” in each case. Also, the Potency in assay [7] was 0.958 µM (active).
Regarding `CCOCC(O)COc1ccc(NC(=O)CC[S+](C)C)cc1` (configuration not stated), the Potency entry in assay [1], in assay [2], in assay [3], in [9], in assay [5] and in assay [6] was “inactive” throughout. Besides, the Potency result in assay [7] was “inactive”.
Consider `Cn1c(=O)cc(Oc2ccc(F)cc2F)c2cnc(NCC(C)(C)O)nc21`, for which the Potency result in [8], in assay [2], in assay [3], in assay [5] and in [6] was “inactive” throughout.
